# iPSC survival up – enhancers of human iPSC single-cell survival; AID 602274; 360,000 compounds, 0.044% hits; hiPSC single-cell survival, ATPlite luminescence; 100% = ROCK inhibitor wells, 0% = DMSO; survival enhancement, % at 20 µM; in the data active means survival enhancement above about 18%;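 further: cells exposed to compounds for 16 hours before the ATP read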
# KKLEB tox – counter-screen for CF NF-kB inhibitors: cytotoxicity; KKLEB CF airway cells viability, ATPlite luminescence, overnight; hits give low values; cells stimulated with P. aeruginosa culture filtrate; activity change (cytotoxicity), % at 5 µM; 360,000 compounds, 0.36% hits;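 active means corrected activity change at or below -50% at 5 µM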
# TWEAK Fn14 block – inhibitors of TWEAK-Fn14 interaction signaling; 360,000 compounds, 2% hits; inhibition, % at 10 µM; TWEAK-stimulated Fn14 reporter cells, luciferase luminescence, 8 h; in the data active means inhibition above about 50%
# LGR2 inh – blocks bursicon-induced cAMP signaling via Drosophila LGR2; AID 720647; HEK293 LGR2, CRE-luciferase, bursicon-stimulated, 4 h; inhibition, % at 9.99 µM; 380,000 compounds, 0.35% hits;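 active means drop in luminescence signal, shown as inhibition above about 50% in the replicate tests, limit read from the data, passing the limit was not always enough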;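 further: agonist challenge used bursicon conditioned medium at about half maximal strength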
# HIF-2a block – blocks HIF-2a reporter activity | 786-0 RCC cells HIF-2a reporter, luciferase luminescence, overnight | inhibition, % at 18.8 µM | 360,000 compounds, 0.72% hits | AID 624352;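 active means inhibition of the luminescence signal of 40% or more relative to plate controls, in a single-dose primary screen at 18.75 µM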
# CF NFkB block – cystic fibrosis NF-kB activation inhibition; KKLEB NF-kB-GFP reporter, PAF-induced, GFP fluorescence overnight; inhibition, % at 5 µM; 360,000 compounds, 0.86% hits; AID 588850;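 active means at least 50% inhibition at 5 µM, scaled per plate between neutral and stimulator controls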;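 further: PAF is a Pseudomonas aeruginosa culture filtrate used as stimulus; plate controls were PAF-stimulated DMSO wells for no effect and unstimulated DMSO wells for full effect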
# HIF-2a conf – confirmation of HIF-2a inhibitors | shares compounds with HIF-2a block | 786-0 RCC cells, HIF-2a luciferase reporter luminescence, overnight | inhibition, % at 18.8 µM | 1,800 compounds, 56% hits | AID 651580;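 active means mean inhibition across four replicates of at least 40 percent at the single tested concentration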
# HIF-1a counter – HIF-1a inhibition counter-screen for HIF-2a hits. shares compounds with HIF-2a block. inhibition, % at 18.8 µM. AID 651589. 1,800 compounds, 72% hits. MiaPaCa-2 HIF-1a luciferase reporter, desferoxamine, overnight;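 active means mean inhibition of the reporter signal across four replicates at the single tested dose of 50% or more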
# The depositor's hits bear a star; nt = no result given. Compounds with a hit are over-represented: about 2.3% of the library has one in this group of screens.
SMILES,iPSC survival up,KKLEB tox,TWEAK Fn14 block,LGR2 inh,HIF-2a block,CF NFkB block,HIF-2a conf,HIF-1a counter
CSCCC(c1nnnn1C1CCCCC1)N1CCC(n2c(=O)[nH]c3ccccc32)CC1 (configuration not stated),0,2,15,12,-15,33,nt,nt
Cc1cccc(OP(=O)(NCc2ccccc2)Oc2cccc(C)c2)c1,-2,-10,38,47,68*,6,0,80*
CN(C)c1ccc(/C=C/[N+](=O)[O-])cc1,-3,0,-8,nt,11,4,nt,nt
CC(N)C(=O)NC1C2C(=C(O)CC(O)C2O)C(=O)OC1(C)C(Cl)Cl (configuration not stated),-5,-31,96*,99*,45*,87*,57*,104*
CCOC(=O)[C@]12Cc3cc(C)ccc3[C@H]1N(C1CCCCC1)C(=O)c1ccccc12,-2,nt,69*,64*,88*,nt,97*,106*
O=C(Cc1ccccn1)N1CCCCN2[C@H](CO)[C@H](c3ccc(-c4ccccc4)cc3)[C@@H]2C1,nt,nt,nt,-20,nt,nt,nt,nt
C[C@H]1CC[C@@H]2[C@@H](C)[C@H]3[C@H](C[C@H]4[C@@H]5CC=C6C[C@@H](O[C@@H]7O[C@H](CO)[C@H](O)[C@H](O[C@@H]8O[C@H](CO)[C@@H](O)[C@H](O)[C@H]8O)[C@H]7O[C@@H]7O[C@@H](C)[C@H](O)[C@@H](O)[C@H]7O)CC[C@]6(C)[C@H]5CC[C@]34C)N2C1,2,8,4,-7,87*,-2,31,68*
CC(=O)O[C@H]1C[C@@H]2OC3C=C(C)CCC3(C)[C@@]1(C)[C@@]21CO1 (some centres not stated),-3,-19,97*,102*,48*,90*,64*,102*

# Screening results deposited in PubChem BioAssay by several laboratories.
